Reference: the supplement of paper PMC9262897, “Low-cost anti-mycobacterial drug discovery using engineered E. coli” (Nature Communications, 2022)
Counter-ions that a name gives are not always drawn. ± gives the standard deviation of the averaged measurements.

How the values were obtained:
Assay in all cases: growth (OD600 after 10 h); higher = more growth (less inhibition)
[1] = system: E. coli TESEC Alr+ wild-type control; conditions: compound 0.1 mM; raw OD600 reference: median of DMSO wells 0.241, cell-free background 0.041
Protocol: (§1)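 TESEC Mtb Alr E. coli, or the Alr+ wild-type control, in 384-well plates with Prestwick library compounds at 0.1 mM and 1% DMSO, across arabinose induction levels of 1E3 to 1E7 nM. Growth is read as OD600 after 10 h at 37 °C in triplicate biological replicates.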

E. coli TESEC Mtb Alr [2] = conditions: compound 0.1 mM
Protocol: as §1

E. coli TESEC Mtb Asd = conditions: compound 0.1 mM
Protocol: (§2)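 TESEC E. coli strains in which the native enzyme is deleted and replaced by arabinose-inducible Mtb Asd, DapB, CysH or TrpD, each grown in its selective medium. Strains were screened against the Prestwick library at 0.1 mM and 1% DMSO in 384-well format at low and high arabinose induction. Growth is read as OD600 after 10 h in triplicate.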

E. coli TESEC Mtb DapB = conditions: compound 0.1 mM
Protocol: as §2

[3] = system: E. coli TESEC Alr+ wild-type control; conditions: compound 0.1 mM; raw OD600 reference: median of DMSO wells 0.49, cell-free background 0.052
Protocol: (§3)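 TESEC Mtb Alr E. coli (ΔaraC ΔtolC ΔentC Δalr ΔdadX, arabinose-inducible Mtb Alr) or the Alr+ wild-type control strain, grown in defined M9-fructose medium without D-alanine in 96-well plates with Prestwick library compounds at 0.1 mM and 1% DMSO. Low Alr induction is 0.1 µM arabinose and high induction is 10 mM arabinose.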

E. coli TESEC Mtb Alr [4] = conditions: compound 0.1 mM; remark: listed apart in the source
Protocol: as §3

[5] = arabinose 1000 nM, raw OD600 reference: median of DMSO wells 0.294, cell-free background 0.041
[6] = arabinose 10000 nM, raw OD600 reference: median of DMSO wells 0.264, cell-free background 0.041
[7] = arabinose 100000 nM, raw OD600 reference: median of DMSO wells 0.201, cell-free background 0.041
[8] = arabinose 1000000 nM, raw OD600 reference: median of DMSO wells 0.193, cell-free background 0.041
[9] = arabinose 10000000 nM, raw OD600 reference: median of DMSO wells 0.146, cell-free background 0.041
[10] = arabinose induction (level): High, raw OD600 reference: median of DMSO wells 0.331, cell-free background 0.041
[11] = arabinose induction (level): Low, raw OD600 reference: median of DMSO wells 0.417, cell-free background 0.041
[12] = arabinose induction (level): High, raw OD600 reference: median of DMSO wells […], cell-free background 0.041
[13] = arabinose induction (level): Low, raw OD600 reference: median of DMSO wells 0.227, cell-free background 0.041
[14] = arabinose 100 nM, raw OD600 reference: median of DMSO wells 0.413, cell-free background 0.052
[15] = arabinose 10000000 nM, raw OD600 reference: median of DMSO wells […], cell-free background 0.052

Row | SMILES | growth [1] | growth (E. coli TESEC Mtb Alr [2]; [5]) | growth (E. coli TESEC Mtb Alr [2]; [6]) | growth (E. coli TESEC Mtb Alr [2]; [7]) | growth (E. coli TESEC Mtb Alr [2]; [8]) | growth (E. coli TESEC Mtb Alr [2]; [9]) | growth (E. coli TESEC Mtb Asd; [10]) | growth (E. coli TESEC Mtb Asd; [11]) | growth (E. coli TESEC Mtb DapB; [12]) | growth (E. coli TESEC Mtb DapB; [13]) | growth [3] | growth (E. coli TESEC Mtb Alr [4]; [14]) | growth (E. coli TESEC Mtb Alr [4]; [15])
1 | O=C(O)CCC(=O)c1ccc(-c2ccccc2)cc1 [Fenbufen] | 0.201 ± 0.0054 | 0.232 ± 0.013 | 0.229 ± 0.0062 | 0.137 ± 0.0052 | 0.128 ± 0.0089 | 0.127 ± 0.0092 | 0.25 ± 0.049 | 0.286 ± 0.047 | 0.165 ± 0.0041 | 0.203 ± 0.047 | 0.441 ± 0.051 | 0.399 ± 0.013 | 0.235 ± 0.007
2 | CN(C)CC/C=C1\c2ccccc2CSc2ccccc21 [Dosulepin hydrochloride] | 0.168 ± 0.0019 | 0.208 ± 0.0074 | 0.309 ± 0.019 | 0.211 ± 0.0092 | 0.146 ± 0.0095 | 0.163 ± 0.0079 | 0.14 ± 0.0062 | 0.263 ± 0.0048 | 0.168 ± 0.015 | 0.202 ± 0.0032 | 0.425 ± 0.028 | 0.413 ± 0.013 | 0.308 ± 0.0073
3 | O=C1CN(/N=C/c2ccc([N+](=O)[O-])o2)C(=O)N1 [Nitrofurantoin] | 0.0453 ± 0.00076 | 0.181 ± 0.0058 | 0.0822 ± 0.0037 | 0.04437 ± 0.00021 | 0.0737 ± 0.0054 | 0.0451 ± 0.00093 | 0.196 ± 0.034 | 0.341 ± 0.038 | 0.172 ± 0.009 | 0.218 ± 0.034 | 0.053 ± 0.00026 | 0.0546 ± 0.0087 | 0.055 ± 0.0017
4 | Cc1ncc([N+](=O)[O-])n1CC(O)CCl (centres undefined) [Ornidazole] | 0.233 ± 0.0094 | 0.282 ± 0.012 | 0.268 ± 0.007 | 0.225 ± 0.019 | 0.177 ± 0.0086 | 0.1385 ± 0.00036 | 0.381 ± 0.015 | 0.421 ± 0.028 | 0.191 ± 0.0088 | 0.218 ± 0.031 | 0.43 ± 0.049 | 0.409 ± 0.0059 | 0.369 ± 0.02
5 | CC(C)NC[C@H](O)COc1ccc(CC(N)=O)cc1 [(S)-(-)-Atenolol] | 0.244 ± 0.0056 | 0.288 ± 0.016 | 0.2708 ± 0.0025 | 0.214 ± 0.04 | 0.184 ± 0.0026 | 0.1491 ± 0.0014 | 0.287 ± 0.095 | 0.343 ± 0.051 | 0.193 ± 0.037 | 0.222 ± 0.03 | 0.528 ± 0.092 | 0.413 ± 0.01 | 0.341 ± 0.022
6 | O=C(O)CCCC[C@@H]1SC[C@@H]2NC(=O)N[C@@H]21 [Biotin] | 0.257 ± 0.0089 | 0.309 ± 0.0092 | 0.265 ± 0.016 | 0.217 ± 0.028 | 0.206 ± 0.018 | 0.145 ± 0.0046 | 0.347 ± 0.05 | 0.418 ± 0.045 | 0.18 ± 0.0081 | 0.208 ± 0.022 | 0.615 ± 0.056 | 0.408 ± 0.0076 | 0.354 ± 0.014
7 | Cc1cccc(C)c1NC(=O)CN1CCN(CCCC(c2ccc(F)cc2)c2ccc(F)cc2)CC1 [Lidoflazine] | 0.239 ± 0.0079 | 0.311 ± 0.0035 | 0.263 ± 0.0048 | 0.223 ± 0.018 | 0.174 ± 0.0022 | 0.163 ± 0.0025 | 0.333 ± 0.059 | 0.361 ± 0.11 | 0.232 ± 0.026 | 0.227 ± 0.015 | 0.563 ± 0.013 | 0.4122 ± 0.0027 | 0.379 ± 0.012
8 | C[C@@H]1NC(=O)NC1=O [Methylhydantoin-5-(L)] | 0.236 ± 0.0048 | 0.292 ± 0.012 | 0.274 ± 0.005 | 0.182 ± 0.017 | 0.186 ± 0.0047 | 0.1457 ± 0.0013 | 0.427 ± 0.024 | 0.44 ± 0.036 | 0.192 ± 0.013 | 0.245 ± 0.022 | 0.49 ± 0.056 | 0.411 ± 0.016 | 0.352 ± 0.014
